Source: PubChem BioAssay (Tox21)
Results filed as inconclusive are left out. Active and inactive are the calls of the source. Unless noted, calls come from the whole dose curve; as a rule, active = well fitted curve in the direction sought with a large enough effect in the repeat runs; inconclusive = weak or mixed curves; inactive = no such curve, though single readings can be large; an effect the other way counts as inactive or inconclusive.

Assays:
[1] = target: Peroxisome proliferator-activated receptor delta (Homo sapiens) (UniProt Q03181); assay: qHTS assay to identify small molecule agonists of the peroxisome proliferator-activated receptor delta (PPARd) signaling pathway (AID 743212; calls by dose curve)
Chain of Peroxisome proliferator-activated receptor delta (Homo sapiens) (Q03181 whole entry, looked up): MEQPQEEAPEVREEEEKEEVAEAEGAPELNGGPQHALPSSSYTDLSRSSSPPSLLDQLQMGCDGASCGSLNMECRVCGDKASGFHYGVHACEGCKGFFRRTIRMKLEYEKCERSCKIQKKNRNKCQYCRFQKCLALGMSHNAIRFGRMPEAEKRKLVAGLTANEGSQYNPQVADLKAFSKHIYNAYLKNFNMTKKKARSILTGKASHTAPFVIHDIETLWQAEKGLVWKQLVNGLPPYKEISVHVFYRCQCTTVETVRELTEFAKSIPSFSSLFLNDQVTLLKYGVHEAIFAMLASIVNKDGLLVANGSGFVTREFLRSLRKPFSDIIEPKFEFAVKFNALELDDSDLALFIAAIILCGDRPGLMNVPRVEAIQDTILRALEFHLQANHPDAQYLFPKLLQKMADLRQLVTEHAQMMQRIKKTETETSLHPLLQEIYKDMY
Summary of the method: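 HEK293H UAS-bla reporter cells, human PPARd system; compounds delivered in DMSO after 5 h plating, then at 37 C. Beta-lactamase FRET read, 2 h RT substrate step.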

[2] = qHTS assay to identify small molecule antagonists of the peroxisome proliferator-activated receptor delta (PPARd) signaling pathway - cell viability counter screen (AID 743213); note: nearly all actives have a fitted effect of over 50% in size
Summary of the method: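 Same-well viability: cells pre-incubated 5 h, dosed with compound plus 300 nM L165041, kept 17 h at 37 C, FRET substrate 2 h RT, then CellTiter-Glo 30 min RT and luminescence.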

[3] = target: Peroxisome proliferator-activated receptor delta (Homo sapiens) (UniProt Q03181); assay: qHTS assay to identify small molecule antagonists of the peroxisome proliferator-activated receptor delta (PPARd) signaling pathway (AID 743215; active = well fitted inhibition curve with a large enough effect in the signal ratio in the repeat runs, not every such curve was filed as active; the % refers to the signal ratio;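 note: cells stimulated with agonist L165041 at 300 nM final during compound exposure; series mostly up to about 62 µM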)
Summary of the method: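 Read-out is beta-lactamase FRET fluorescence, measured 2 h after substrate addition at room temperature. Beforehand, UAS-bla HEK293H cells carrying the PPARd reporter were exposed to compounds with L165041 at 300 nM final for 17 h at 37 C.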

[4] = qHTS assay to identify small molecule antagonists of the farnesoid-X-receptor (FXR) signaling pathway - cell viability counter screen (AID 743221; active = well fitted cell-killing curve with a large enough effect in the repeat runs, not every such curve was filed as active; note: nearly all actives have a fitted effect of over 50% in size)
Summary of the method: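 Cytotoxicity counter screen run in the FXR-bla reporter wells: HEK 293T cells exposed to compound with 50 uM (final) chenodeoxycholic acid for 16 h, 37 C, then viability measured by CellTiter-Glo luminescence after 30 min, room temperature.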

[5] = target: Vitamin D3 receptor (Homo sapiens) (UniProt P11473); assay: qHTS assay to identify small molecule agonists of the vitamin D receptor (VDR) signaling pathway (AID 743222; calls by dose curve; note: potency is the fitted concentration of half-maximal effect)
Chain of Vitamin D3 receptor (Homo sapiens) (P11473 whole entry, looked up): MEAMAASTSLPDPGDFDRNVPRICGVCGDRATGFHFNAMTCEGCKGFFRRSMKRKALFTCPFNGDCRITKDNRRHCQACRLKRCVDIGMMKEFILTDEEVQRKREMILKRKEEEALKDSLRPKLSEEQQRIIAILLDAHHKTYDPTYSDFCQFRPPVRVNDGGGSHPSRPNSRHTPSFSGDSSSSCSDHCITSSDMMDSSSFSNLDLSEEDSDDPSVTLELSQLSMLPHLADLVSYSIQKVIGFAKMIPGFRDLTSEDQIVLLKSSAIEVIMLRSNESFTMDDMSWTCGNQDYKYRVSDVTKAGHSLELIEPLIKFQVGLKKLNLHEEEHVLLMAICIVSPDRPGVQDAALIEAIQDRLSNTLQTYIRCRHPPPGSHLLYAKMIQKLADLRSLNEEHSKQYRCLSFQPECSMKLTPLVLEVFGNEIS
Summary of the method: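 VDR-bla cells, 2,000/well; 4 h preincubation 37C; cpd (DMSO) 16 h; LiveBLAzer B/G substrate 2 h RT; fluorescence intensity read.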

[6] = target: Vitamin D3 receptor (Homo sapiens) (UniProt P11473); assay: qHTS assay to identify small molecule antagonists of the vitamin D receptor (VDR) signaling pathway (AID 743223; active = well fitted inhibition curve with a large enough effect in the signal ratio in the repeat runs, not every such curve was filed as active; the % refers to the signal ratio)
Summary of the method: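 Antagonist mode: compound added to VDR-bla cells alongside agonist 1alpha,25-dihydroxyvitamin D3 (3 nM final), incubation 16 h at 37C. Read-out is LiveBLAzer FRET fluorescence, 2 h at room temperature.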

[7] = target: Bile acid receptor (Homo sapiens) (UniProt Q96RI1); assay: qHTS assay to identify small molecule agonists of the farnesoid-X-receptor (FXR) signaling pathway (AID 743220; active = well fitted activation curve with a large enough effect in the signal ratio in the repeat runs, not every such curve was filed as active; the % refers to the signal ratio)
Chain of Bile acid receptor (Homo sapiens) (Q96RI1 whole entry, looked up): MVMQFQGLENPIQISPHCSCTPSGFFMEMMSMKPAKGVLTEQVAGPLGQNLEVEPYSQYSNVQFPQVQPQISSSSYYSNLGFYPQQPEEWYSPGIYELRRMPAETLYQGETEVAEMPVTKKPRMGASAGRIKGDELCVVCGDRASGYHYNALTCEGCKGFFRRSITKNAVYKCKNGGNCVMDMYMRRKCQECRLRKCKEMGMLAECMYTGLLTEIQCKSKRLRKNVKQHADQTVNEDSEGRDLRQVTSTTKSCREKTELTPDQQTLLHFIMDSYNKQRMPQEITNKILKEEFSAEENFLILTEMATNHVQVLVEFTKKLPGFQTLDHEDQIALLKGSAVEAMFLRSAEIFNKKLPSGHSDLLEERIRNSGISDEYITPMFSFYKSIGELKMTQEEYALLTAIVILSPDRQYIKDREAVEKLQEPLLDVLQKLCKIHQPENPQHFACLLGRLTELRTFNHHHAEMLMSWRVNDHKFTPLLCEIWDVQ
Summary of the method: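 Beta-lactamase reporter under UAS control in GeneBLAzer FXR HEK 293T cells (5000/well) measured with LiveBLAzer FRET substrate after 2 h at room temperature. Compound exposure lasted 16 h at 37C.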

[8] = qHTS assay to identify small molecule agonists of the farnesoid-X-receptor (FXR) signaling pathway - cell viability counter screen (AID 743218); note: nearly all actives have a fitted effect of over 45% in size
Summary of the method: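 HEK 293T FXR-bla cells; 5 h pre-incubation, 16 h compound exposure at 37 C; LiveBLAzer substrate 2 h RT, then CellTiter-Glo 30 min RT, luminescence.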

[9] = target: Bile acid receptor (Homo sapiens) (UniProt Q96RI1); assay: qHTS assay to identify small molecule antagonists of the farnesoid-X-receptor (FXR) signaling pathway (AID 743217; active = well fitted inhibition curve with a large enough effect in the signal ratio in the repeat runs, not every such curve was filed as active; the % refers to the signal ratio)
Summary of the method: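 HEK 293T FXR-UAS-bla, 5000 cells/well; compound + CDCA 50 uM final; 16 h, 37 °C; B/G FRET substrate 2 h RT; fluorescence.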
% is set by controls: 0 for no effect and ±100 for the full control effect.

C=C1C2CCC(C2)C1(C)C (stereo not given)
inactive: outcome [1] | Potency [2] | outcome [3] | Potency [4] | Potency [5] | Potency [6]

Oc1c(Cl)cc(Cl)c(Cl)c1Cl
inactive: outcome [3] | outcome [7] | Potency [4]

CN(C)c1ccc(C(=N)c2ccc(N(C)C)cc2)cc1
inactive: outcome [1] | Potency [8] | Potency [4] | Potency [5]

Clc1cc(Cl)c(Cl)cc1Cl
inactive: outcome [1] | Potency [2] | outcome [3] | Potency [8] | Potency [4]

CC(C)(N=C=O)c1cccc(C(C)(C)N=C=O)c1
inactive: outcome [1] | outcome [3] | Potency [4] | Potency [6]

CCc1ccc(O)cc1
inactive: outcome [1] | Potency [2] | outcome [3] | Potency [8] | Potency [4]

C=C(C#N)C(=O)OCC
inactive: outcome [1] | Potency [2] | Potency [8] | Potency [4]

OC[C@@H](O)[C@H](O)[C@H](O)[C@@H](O)CO
inactive: Potency [2] | Potency [8] | Potency [4]

CC1(C)O[C@@H]2C[C@H]3[C@@H]4C[C@H](F)C5=CC(=O)CC[C@]5(C)[C@H]4[C@@H](O)C[C@]3(C)[C@]2(C(=O)CO)O1
inactive: Potency [2] | outcome [3] | Potency [4] | Potency [5]

C=C(C)C(=O)OCC(CC)(COC(=O)C(=C)C)COC(=O)C(=C)C
inactive: outcome [1] | outcome [3] | outcome [9] | Potency [8] | outcome [7] | Potency [4]

C=C1CC[C@H](O)CC1=C/C=C1\CCC[C@]2(C)[C@@H]([C@H](C)/C=C/[C@H](C)C(C)C)CC[C@@H]12
inactive: Potency [2] | outcome [3] | outcome [7] | Potency [4]
active: Potency [5] 3.86 µM

O=Nc1ccc(O)cc1
inactive: outcome [1] | outcome [3] | outcome [9] | Potency [8] | outcome [7] | Potency [4]

O=C1N=C(O)CN1/N=C/c1ccc(-c2ccc([N+](=O)[O-])cc2)o1
inactive: Potency [4] | Potency [5] | Potency [6]

CCCCCCCCC
inactive: outcome [1] | Potency [2] | outcome [3] | Potency [8] | Potency [4] | Potency [6]

CC#C[C@]1(O)CC[C@H]2[C@@H]3CCC4=CC(=O)CCC4=C3[C@@H](c3ccc(N(C)C)cc3)C[C@@]21C
inactive: Potency [4]

Oc1ccc2ccccc2c1N=Nc1ccccc1
inactive: Potency [2] | outcome [9] | Potency [8] | outcome [7] | Potency [4]

OC[C@@H](O)[C@@H](O)[C@H](O)[C@@H](O)CO
inactive: Potency [2] | Potency [8] | Potency [4] | Potency [5]

CC1(C)CC(N=C=O)CC(C)(CN=C=O)C1 (stereo not given)
inactive: Potency [2] | outcome [9] | outcome [7] | Potency [4] | Potency [6]

COC(=O)c1ccc(C(=O)OC)cc1
inactive: Potency [2] | Potency [8] | Potency [4] | Potency [5]

Cn1c([N+](=O)[O-])cnc1COC(N)=O
inactive: outcome [1] | Potency [2] | outcome [3] | Potency [4] | Potency [6]

CC1=C(CC(=O)O)c2cc(F)ccc2/C1=C\c1ccc(S(C)=O)cc1 (stereo not given)
inactive: Potency [2] | outcome [3] | Potency [8] | Potency [4]

CCCCC(CC)COC(=O)/C=C\C(=O)OCC(CC)CCCC (stereo not given)
inactive: outcome [1] | outcome [3] | Potency [4] | Potency [5]

ClC1=C(Cl)C(Cl)(Cl)C(Cl)=C1Cl
inactive: outcome [1] | Potency [2] | outcome [3] | Potency [8] | Potency [4] | Potency [6]

CC(C)n1c(/C=C/[C@@H](O)C[C@@H](O)CC(=O)O)c(-c2ccc(F)cc2)c2ccccc21
inactive: Potency [8] | Potency [4]

NCCNCCNCCNCCN
inactive: outcome [1] | Potency [2] | outcome [3] | Potency [8] | Potency [4] | Potency [5] | activity change, negative = inhibition [6] 2.31% [at 6.95 µM]

Cc1cc(O)c2c(c1)C(=O)c1cc(O)cc(O)c1C2=O
inactive: Potency [2] | Potency [4]

CC1=C(/C=C/C(C)=C/C=C/C(C)=C/CO)C(C)(C)CCC1
inactive: Potency [2] | outcome [3] | Potency [4] | Potency [6]

O=C(c1cc(O)c(O)c(O)c1)c1ccc(O)c(O)c1O
inactive: outcome [1] | outcome [3] | outcome [9] | Potency [8] | outcome [7] | Potency [4] | Potency [5] | Potency [6]

NCCc1ccc(O)c(O)c1
inactive: outcome [9] | Potency [8] | outcome [7] | Potency [4]

CC(C)(CO)COC(=O)C(C)(C)CO
inactive: outcome [1] | outcome [3] | outcome [9] | Potency [8] | outcome [7] | Potency [4] | Potency [5] | Potency [6]

OC1CCCC1
inactive: outcome [1] | outcome [3] | Potency [4]

O=C(O)c1ccc([N+](=O)[O-])cc1
inactive: outcome [1] | Potency [2] | outcome [3] | outcome [9] | outcome [7] | Potency [4]

C=C(C)C(=O)OCCCCCCCCCCCC
inactive: outcome [1] | Potency [2] | outcome [3] | Potency [4] | Potency [5]

CC(C)(C)C1CCC(O)CC1 (stereo not given)
inactive: outcome [1] | Potency [2] | outcome [3] | Potency [4] | Potency [6]

COC(=O)Nc1nc2ccc(Sc3ccccc3)cc2[nH]1
inactive: outcome [1] | Potency [2] | Potency [8] | Potency [4] | Potency [5]

CC1COc2ccccc2N1C(=O)C(Cl)Cl (stereo not given)
inactive: outcome [3] | Potency [8] | Potency [4] | Potency [5]
